Reference: PubChem BioAssay AID1159580 (chemical genetic matrix, 2015)
Out of some 5,500 compounds screened, about 2,000 (36%) were called active. About 18% were inconclusive and are not listed. No stated cut-off is given here; in the data, active means normalized growth mostly below about 0.91 (no sharp cut-off); inconclusive means no clear call, values can overlap the other calls; inactive means mostly above about 0.92. The list shows a part of the results.

Test: chemical genetic growth profiling, strain panel (AID 1159580);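 further: tested at 20 µM; growth read once vehicle control cultures reached saturation at 30 °C; 1 = growth at the plate median or of vehicle wells; lower values mean less growth of the strain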
Conditions: S. cerevisiae deletion strains, growth OD

Measured: normalized growth

N=c1ccn2c(n1)OC1C(O)C(CO)OC12 (stereo unspecified)
inactive: locus YAL021C, strain ccr4, active compounds read low 1.01 | locus YAL026C, strain drs2, active compounds read low 1.02 | locus YAL030W, strain snc1, active compounds read low 0.991 | locus YBL061C, strain skt5, active compounds read low 1.01 | locus YBR009C, strain hhf1, active compounds read low 1.01 | locus YBR023C, strain chs3, active compounds read low 0.995 | locus YBR171W, strain sec66, active compounds read low 1.01 | locus YBR231C, strain swc5, active compounds read low 1.01 | locus YBR279W, strain paf1, active compounds read low 1.01 | locus YCL011C, strain gbp2, active compounds read low 1.01 | locus YCL016C, strain dcc1, active compounds read low 1 | locus YCL061C, strain MRC1, active compounds read low 0.986 | locus YCL069W, strain vba3, active compounds read low 1.01 | locus YCR088W, strain abp1, active compounds read low 1.01 | locus YDL005C, strain med2, active compounds read low 0.986 | locus YDL040C, strain nat1, active compounds read low 0.986 | locus YDR001C, strain nth1, active compounds read low 1.01 | locus YDR069C, strain doa4, active compounds read low 1.01 | locus YDR137W, strain rgp1, active compounds read low 1.02 | locus YDR159W, strain sac3, active compounds read low 1 | locus YDR195W, strain ref2 0.976 | locus YDR297W, strain sur2, active compounds read low 0.986 | locus YDR334W, strain swr1, active compounds read low 1 | locus YDR335W, strain msn5, active compounds read low 1 | locus YDR392W, strain spt3, active compounds read low 1.01 | locus YEL003W, strain gim4, active compounds read low 1 | locus YEL037C, strain rad23, active compounds read low 0.995 | locus YEL061C, strain CIN8 (second series), active compounds read low 1.01 | locus YER015W, strain faa2, active compounds read low 1.01 | locus YER016W, strain bim1, active compounds read low 1 | locus YER111C, strain swi4, active compounds read low 0.981 | locus YER155C, strain BEM2 (second series), active compounds read low 1.01 | locus YFR010W, strain ubp6, active compounds read low 0.998 | locus YGL167C, strain pmr1, active compounds read low 1 | locus YGL173C, strain kem1, active compounds read low 0.996 | locus YGL227W, strain vid30, active compounds read low 1.02 | locus YGL240W, strain doc1, active compounds read low 0.978 | locus YGL253W, strain hxk2, active compounds read low 1 | locus YHR013C, strain ard1, active compounds read low 1.01 | locus YHR027C, strain rpn1, active compounds read low 1.01 | locus YHR142W, strain chs7, active compounds read low 1.01 | locus YJL092W, strain hpr5, active compounds read low 1.01 | locus YJL095W, strain BCK1 (second series), active compounds read low 1 | locus YJL115W, strain asf1, active compounds read low 1.01 | locus YJL129C, strain trk1, active compounds read low 1.02 | locus YJL154C, strain vps35, active compounds read low 1 | locus YJL164C, strain tpk1, active compounds read low 1 | locus YJL166W, strain qcr8, active compounds read low 0.982 | locus YKL160W, strain elf1, active compounds read low 1 | locus YKR026C, strain gcn3, active compounds read low 1.02 | locus YKR091W, strain srl3, active compounds read low 1 | locus YLL001W, strain dnm1, active compounds read low 0.998 | locus YLL026W, active compounds read low 1 | locus YLL041C, strain sdh2, active compounds read low 1 | locus YLR027C, strain aat2, active compounds read low 1.01 | locus YLR221C, strain rsa3, active compounds read low 0.993 | locus YLR258W, strain gsy2, active compounds read low 1.01 | locus YLR262C, strain YPT6 (second series), active compounds read low 1.02 | locus YLR320W, strain mms22, active compounds read low 1.01 | locus YLR342W, strain FKS1, active compounds read low 1.01 | locus YLR357W, strain rsc2, active compounds read low 0.946 | locus YLR370C, strain arc18, active compounds read low 1.01 | locus YLR384C, strain iki3, active compounds read low 1 | locus YML120C, strain ndi1, active compounds read low 0.993 | locus YMR058W, strain fet3, active compounds read low 0.998 | locus YMR125W, strain sto1, active compounds read low 0.995 | locus YMR129W, active compounds read low 0.987 | locus YMR205C, strain PFK2, active compounds read low 1.01 | locus YMR231W, strain pep5, active compounds read low 1.01 | locus YNL071W, strain lat1, active compounds read low 1.02 | locus YNL209W, strain ssb2, active compounds read low 1 | locus YNL248C, strain rpa49, active compounds read low 1.01 | locus YNL322C, strain KRE1 (second series), active compounds read low 1.01 | locus YNR049C, strain mso1, active compounds read low 1 | locus YOR001W, strain rrp6, active compounds read low 1.01 | locus YOR070C, strain gyp1, active compounds read low 1.01 | locus YOR080W, strain dia2, active compounds read low 0.996 | locus YOR083W, strain WHI5, active compounds read low 1.01 | locus YOR106W, strain vam3, active compounds read low 1.02 | locus YOR265W, strain rbl2, active compounds read low 0.993 | locus YOR270C, strain vph1, active compounds read low 1.04 | locus YOR290C, strain snf2, active compounds read low 1.01 | locus YPL051W, strain arl3, active compounds read low 1 | locus YPL078C, strain atp4, active compounds read low 0.996 | locus YPL106C, strain sse1, active compounds read low 0.981 | locus YPL240C, strain hsp82, active compounds read low 1.02
